A selection: hits, their analogues and other compounds. The true share with any hit is near 3.5%.
GPR151 activ: activators of human GPR151; Q8TDV0; 1% of 650,000 active; activation, % at 11.2 µM; PathHunter beta-arrestin GPR151 cells, luminescence; AID 1508602; in the data active = activation above about 4.9%
MITF primary: human MITF inhibition, primary screen. O75030. AlphaScreen MITF homodimerization, bead proximity signal. inhibition, % at 2.6 µM. 0.91% of 650,000 active; in the data active = inhibition above about 50%
FBW7 activator: activators of human E3 ligase FBW7; AlphaScreen FBW7–phospho-cyclin E peptide binding, activator screen; normalized activity (activation), % at 26.1 µM; 0.13% of 650,000 active; AID 1259310; in the data active = normalized activity above about 1.9%;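 also: purified mutant Fbw7 with reduced substrate affinity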
Target sequence (Q969H0 whole entry, looked up): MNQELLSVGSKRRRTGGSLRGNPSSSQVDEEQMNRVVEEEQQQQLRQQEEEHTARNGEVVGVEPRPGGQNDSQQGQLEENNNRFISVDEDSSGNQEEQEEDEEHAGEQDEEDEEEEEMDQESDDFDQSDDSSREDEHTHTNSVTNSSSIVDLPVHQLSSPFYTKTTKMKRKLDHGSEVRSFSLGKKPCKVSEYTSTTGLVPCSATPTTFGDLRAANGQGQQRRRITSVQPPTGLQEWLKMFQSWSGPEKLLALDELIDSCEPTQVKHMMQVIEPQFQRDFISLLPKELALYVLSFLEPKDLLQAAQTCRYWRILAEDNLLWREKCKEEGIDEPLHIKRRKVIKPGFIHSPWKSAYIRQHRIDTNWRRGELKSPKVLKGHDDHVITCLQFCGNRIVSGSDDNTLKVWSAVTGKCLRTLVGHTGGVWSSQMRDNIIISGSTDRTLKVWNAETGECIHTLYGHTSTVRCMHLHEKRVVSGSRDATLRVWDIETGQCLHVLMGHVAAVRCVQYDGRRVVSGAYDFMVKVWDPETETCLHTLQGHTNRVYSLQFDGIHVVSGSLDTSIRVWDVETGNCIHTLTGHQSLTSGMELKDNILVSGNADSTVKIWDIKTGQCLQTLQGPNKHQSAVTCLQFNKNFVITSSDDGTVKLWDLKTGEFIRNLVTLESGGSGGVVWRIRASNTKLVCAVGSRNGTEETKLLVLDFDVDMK
TEAD-YAP inh: TEAD-YAP interaction inhibition; 1.4% of 640,000 active; inhibition, % at 9.12 µM; HEK-TIYL cells, TEAD-Gal4/YAP UAS-luciferase luminescence; in the data active = inhibition above about 32%
Hits are given with their value; – = inactive.

SMILES | GPR151 activ | MITF primary | FBW7 activator | TEAD-YAP inh
CCn1c(CN2CCN(c3ccccc3)CC2)nc2c1c(=O)n(C)c(=O)n2C | – | – | – | 46
c1ccc(CNc2ccc3ncc(-c4ccc5ccccc5c4)n3n2)nc1 | – | – | – | –
Cn1cnnc1-c1ccc(Nc2nccc(-c3cncc(N4CCOCC4)c3)n2)cc1 | – | – | – | 33
COc1ccc(-c2nc(C(N)=O)c3[nH]c(=O)n(-c4ccccc4OC)c3n2)cc1OC | – | – | – | 32.2
NC(=O)CSc1nc2sc3c(c2c(=O)n1-c1cccc2ccccc12)CCCC3 | – | – | – | 38
COc1ccc(S(=O)(=O)N2c3ccccc3CC2C)cc1 (configuration not stated) | – | – | – | 47.5
COCCn1c(C)cc(C(=O)CSc2nnnn2-c2ccccc2)c1C | – | – | – | –
Cc1cc(C(=O)N/N=C/c2ccc(O)c(O)c2O)c(C)o1 | – | 53 | – | –
CC1Cc2ccccc2N1S(=O)(=O)c1ccc2[nH]c(=O)[nH]c2c1 (configuration not stated) | – | – | – | 37.2
CC(=O)C1=C(O)C(=O)N(CCCNCCO)C1c1cccnc1 (configuration not stated) | – | – | – | –
CN(C)c1ccc(-c2ccc3ccccc3n2)cc1 | – | – | – | 76
Nc1ccc(-c2nc3ccc(N)cc3s2)cc1 | – | – | – | –
O=C1N=C(c2ccccc2)S/C1=C/C=C\c1ccccc1 | – | – | – | –
CCOC(=O)/C=C(\Nc1ccc(C)cc1N)c1ccccc1 | – | – | – | 37.9
CC1Cc2ccccc2N1S(=O)(=O)c1ccc2c(c1)n(C)c(=O)c(=O)n2C (configuration not stated) | – | – | – | –
CCOC(=O)c1cc2sc(Br)cc2n1CC(=O)N(C)C | – | – | – | 34
O=C(Nc1noc2ncccc12)c1ccccc1Cl | – | – | – | 94
COc1ccc(-c2cc3cccc(OC)c3oc2=O)cc1 | – | – | – | 71
CCOC(=O)c1c(NC(=O)CSc2nnc(CNC(=O)c3cccs3)n2-c2cccc(C)c2C)sc2c1CCCCC2 | – | – | – | –
Cc1ccc(O)c(N=Nc2ncn[nH]2)c1 | – | – | – | 80
CC1(C(=O)OCC(=O)N2CCc3ccccc32)CC1(Cl)Cl (configuration not stated) | – | – | – | –
Cc1cccc(/C=C2\N=C(c3ccc(F)cc3)OC2=O)c1 | – | – | – | –
Cc1ccc(NC(=O)c2cccc([N+](=O)[O-])c2C)cc1 | – | – | – | –
C=CCOc1ccc(/C=C2\SC(=N)N(c3nccs3)C2=O)cc1OCC | – | – | – | 36
COc1ccc(C(=O)Nc2ncc(Cc3ccc(C)cc3)s2)cc1OC | – | – | – | 39
SMILES | GPR151 activ | MITF primary | FBW7 activator | TEAD-YAP inh
O=C(Cc1noc2ccccc12)Nc1cccc(-c2ccc(N3CCCC3)nn2)c1 | – | – | – | 48
COc1ccccc1C1SCCN1S(=O)(=O)c1ccc([N+](=O)[O-])cc1 (configuration not stated) | – | – | 4.4 | –
CN(C)CCNc1nc(-c2ccccc2)nc2ccccc12 | – | – | – | –
OCCOC1CC2C(Cl)C1NC2(C(F)(F)F)C(F)(F)F (configuration not stated) | – | – | – | –
CN(C)c1cccc(Nc2ccnc3c(-c4ccsc4)cnn23)c1 | – | – | – | –
c1ccc2c(c1)CC/C2=N/Nc1ccc2ccccc2n1 | – | – | – | 74
O=C(COc1ccc(Cl)cc1)Nc1ccc(S(=O)(=O)Nc2ccc(F)cc2)cc1 | – | – | – | –
O=C(Oc1cccc(NC(=O)c2ccccc2Cl)c1)c1ccc2c(c1)OCO2 | – | – | – | 60
O=C(c1cc2cc(Br)cc(Br)c2oc1=O)N1CCSC1c1ccccc1 (configuration not stated) | – | – | – | –
Cc1cc(NC(=O)C(C)N2CCCC2)no1 (configuration not stated) | – | – | – | –
O=C(CN1C(=O)c2ccccc2C1=O)N1CCN(c2ccc(F)cc2)CC1 | – | – | 2.0 | –
O=C(NCc1ccco1)C1CC(c2ccccc2F)=NO1 (configuration not stated) | – | – | – | –
Nc1nc(N2CCOCC2)nc2c1ncn2-c1ccsc1 | – | – | – | 42
COCCCNC(=O)c1cccn2c(=O)c3cc4ccccc4cc3nc12 | – | – | – | 36
CN(C)S(=O)(=O)N1CCN(c2cc(-n3cccn3)ncn2)CC1 | – | – | – | –
Cc1ccc(C(=O)c2sc3nc4c(cc3c2N)C(=O)CCC4)cc1 | – | – | – | 47
Fc1ccc(CCn2c(C3COc4ccccc4O3)nc3ncc(-c4ccncc4)cc32)cc1 (configuration not stated) | – | – | – | 51
O=C(OCc1ccccc1)N1CCN2C(=O)[C@@H]3CCCN3C(=O)[C@H]2C1 | – | – | – | –
CCn1c2ccccc2c2cc(CN3CCCC(O)C3)ccc21 (configuration not stated) | – | – | – | –
NC(C(=O)Nc1ccc(-c2ccnc3[nH]ccc23)cc1)c1ccc(Cl)cc1 (configuration not stated) | – | – | – | –
COc1ccc(CN2CCN(CCOCCO)CC2)cc1 | – | – | – | –
O=C(/C=C/c1ccc(F)cc1)Nc1cc([N+](=O)[O-])ccc1F | – | – | – | 53
COc1ccc(CCn2c(C)c3c(=O)n(-c4nc5ccccc5s4)[nH]c3cc2=O)cc1 | – | – | – | –
CCC(C)Oc1ccccc1C1CC(=O)NC2=C1C(=O)CCC2 (configuration not stated) | – | – | – | 38.2
Cc1noc(C)c1CCC(=O)N[C@@H](Cn1nc(-c2ccc(F)c(F)c2)ccc1=O)C(C)C | – | – | – | –
SMILES | GPR151 activ | MITF primary | FBW7 activator | TEAD-YAP inh
COc1ccc(-c2nnc3n2N=C(c2ccccc2)CS3)cc1 | – | – | – | –
O=C(CCl)Nc1ncc(Cc2ccccc2)s1 | – | – | – | –
Cc1ccc(Cn2nnc3c(=O)[nH]c(C(=O)Nc4ccc5c(c4)OCO5)nc32)cc1 | – | – | – | –
Cc1nc2ccccc2n1CC(O)COc1ccc2ccccc2c1 (configuration not stated) | – | – | – | –
CCN(CC)c1ccc(C(=O)O)cc1 | – | – | – | –
COc1cc(NC(=O)c2cccc(N3CCN(Cc4ccc5c(c4)OCO5)CC3)n2)cc(OC)c1OC | – | – | – | 37
O=C(Nc1nc2ccccc2s1)c1ccc(Cl)cc1Cl | – | – | – | 81
O=C(Nc1ccccc1C(F)(F)F)N1CCN(c2ccc([N+](=O)[O-])cc2)CC1 | – | – | – | –
COc1ccc(CSc2n[nH]c(C)n2)cc1 | – | – | – | 64
COc1ccc(C2Oc3ccccc3C3=C2C(c2cccs2)n2ncnc2N3)cc1 (configuration not stated) | – | – | – | 38
